The source of these data is PubChem BioAssay (NCATS).

The nature of assay [1]: qHTS profiling for inhibitors of Plasmodium falciparum (3D7) proliferation (AID 743322; call rule not given here;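 note: infected erythrocytes exposed to compound for 72 h before lysis; 100% = DMSO vehicle wells and 0% = 0.29 µM artemisinin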). The settings on record: P. falciparum 3D7 proliferation; at 28.7 µM (top of the series) unless noted. In a few lines:
(§1)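 Parasite DNA was quantified by SYBR Green I fluorescence (ex 485, em 535 nm) after overnight lysis in saponin/Triton buffer at room temperature. Cultures at 0.3% parasitemia and 2.5% hematocrit were first exposed to compound for 72 h at 37 C; signals were normalised to artemisinin (0.29 uM) and vehicle wells.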
For orientation: qHTS replaces the single test concentration by a dilution series.

Assay [2] can be described thus: qHTS profiling for inhibitors of Plasmodium falciparum (DD2) proliferation (AID 743323; call rule not given here). The settings on record: lower = more inhibition; at 28.7 µM (top of the series) unless noted. Summed up: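 Parasite DNA quantified by SYBR Green fluorescence (ex 485, em 535 nm) after saponin/Triton lysis and overnight dark incubation. Cultures: 0.3% parasitemia, 2.5% hematocrit, 72 h, 37 C; data scaled between DMSO and 0.29 uM artemisinin.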

A short description of assay [3]: qHTS profiling for inhibitors of Plasmodium falciparum (HB3) proliferation (AID 743324).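 Note: 100% = DMSO vehicle wells and 0% = artemisinin-treated control wells.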 Conditions: Plasmodium falciparum HB3 blood-stage proliferation; at 28.7 µM (top of the series) unless noted. In a few lines: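 SYBR Green fluorescence (485 ex/535 em) of lysed cultures, incubated overnight at room temperature in the dark, quantifies parasite DNA. Infected erythrocytes at 0.3% parasitemia and 2.5% hematocrit were exposed 72 h; values normalized to DMSO and 0.29 uM artemisinin controls.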

Assay [4] can be described thus: qHTS profiling of the MIPE4 collection as inhibitors of Plasmodium falciparum (3D7) proliferation (AID 743344; call rule not given here;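 note: scaled between DMSO vehicle wells and 0.29 µM artemisinin as full inhibition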). Conditions: P. falciparum 3D7 in erythrocytes, SYBR Green DNA fluorescence, 72 h; at 28.5 µM (top of the series) unless noted. In a few lines: as §1
Assay [5] in a line: qHTS profiling of the MIPE4 collection as inhibitors of Plasmodium falciparum (DD2) proliferation (AID 743345; call rule not given here). The settings on record: P. falciparum Dd2 in erythrocytes, SYBR Green DNA, 72 h; at 28.5 µM (top of the series) unless noted. Summed up: as §1
Assay [6] is described as follows: qHTS profiling of the MIPE4 collection as inhibitors of Plasmodium falciparum (DD2) proliferation (Rep 2) (AID 743346; call rule not given here). Conditions: P. falciparum Dd2 in erythrocytes, SYBR Green DNA, 72 h; at 28.5 µM (top of the series) unless noted. In a few lines:
as §1

The nature of assay [7]: qHTS profiling of the MIPE4 collection as inhibitors of Plasmodium falciparum (HB3) proliferation (AID 743347; call rule not given here;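 note: plate controls were DMSO vehicle wells for no effect and artemisinin wells for full effect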). The settings on record: P. falciparum HB3 in erythrocytes, SYBR Green DNA, 72 h; at 28.5 µM (top of the series) unless noted. Summed up: as §1
A short description of assay [8]: Cell Proliferation Assay Versus the ED40515 IL2 Dependent ATL cell lines (AID 1053195; calls by dose curve). Conditions: ED40515 IL2-dependent ATL cells. In a few lines:
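CellTiter-Glo luminescence (15 min, RT) measured viability after 48 hours at 37C; cells were ED40515 +IL2, 1000/well, in phenol red-free RPMI with 5% FBS. Controls: DMSO and 9.2 uM bortezomib.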

A short description of assay [9]: High-throughput drug toxicity screening in the BPDCN cell line Gen2.2 (AID 1224824; call rule not given here;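 note: cells exposed to compounds for 48 h before reading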). The settings on record: Gen2.2 BPDCN cells; at 45.8 µM (top of the series) unless noted. Summed up:
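CellTiter-Glo luminescence after 48 h compound exposure of Gen2.2 cells; percent activity set with DMSO as 100% and bortezomib (9.2 uM final) as 0%. Cells seeded at 500 per well, RPMI + 10% FBS, 37 °C.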

Assay [10] in a line: High-throughput drug toxicity screening in the BPDCN cell line Cal-1 (AID 1224825; call rule not given here). Conditions: Cal-1 BPDCN cell viability, qHTS; at 45.8 µM (top of the series) unless noted. In a few lines: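 Percent activity derived from CellTiter-Glo luminescence, scaling DMSO to 100% and 9.2 uM final bortezomib to 0%. BPDCN Cal-1 cells (500/well, RPMI plus 10% FBS) incubated with compounds 48 hours at 37C before reading.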

Assay [11] is described as follows: qHTS assay for measurement of the activity of small molecule inhibitors on Zika virus induced Caspase-3 activity in human iPSC derived neural progenitor cells (hNPCs) (AID 1224857). Note: % of control where 0% means no effect; nearly all actives have a fitted effect of over 65% in size. In a few lines:
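In medium with heparin 2 ug/ml and cyclopamine 2 uM, hNPCs (350 cells/well) received compound for one hour and then Zika virus at 2 FFU/cell; caspase activity was measured by Caspase-Glo 3/7 luminescence 6 h post-infection.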

Assay [12] can be described thus: qHTS assay for measurement of the activity of small molecule inhibitors on Zika virus induced Caspase-3 activity in human astrocytoma cells (AID 1224859).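 Note: plate controls were ZIKV-infected untreated cells for no effect and uninfected cells for full effect.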 Summed up:
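A cell-based luminescent caspase-3/7 assay used SNB-19 cells infected with ZIKV (2 FFU/cell) for 6 h following 1 h compound pretreatment.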

A short description of assay [13]: qHTS Screen of the MIPE 4.0 Collection Against Ewings Sarcoma (RDES) (AID 1259252). Note: nearly all actives have a fitted effect of over 35% in size. Note: potency is the fitted concentration of half-maximal effect. In a few lines: (§2)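 Cells plated in serum-containing RPMI (5% FBS) and treated with compound dilutions for 48 h. Readout luminescent viability; normalization relied on vehicle (no inhibition) and media-only columns (full inhibition).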
A short description of assay [14]: qHTS Screen of the MIPE 4.0 Collection Against Ewings Sarcoma (TC71) (AID 1259253). Note: nearly all actives have a fitted effect of over 40% in size. Note: potency is the fitted concentration of half-maximal effect. Summed up: as §2
Assay [15] can be described thus: qHTS Screen of the MIPE 4.0 Collection Against Ewings Sarcoma (EW8) (AID 1259255).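 For viability: 100% = DMSO-treated cells and 0% = medium-only wells without cells.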 Note: nearly all actives have a fitted effect of over 35% in size. Note: potency is the fitted concentration of half-maximal effect. Summed up: as §2
Assay [16] is described as follows: qHTS Screen of the MIPE 4.0 Collection Against Ewings Sarcoma (TC32) (AID 1259256). Note: nearly all actives have a fitted effect of over 45% in size. Note: potency is the fitted concentration of half-maximal effect. In a few lines:
as §2

Assay [17] is described as follows: Identifying Small Molecule Inhibitors of Pancreatic Cancer Stem Cells (A2780, Spheroid) (AID 1259357).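 Note: spheroids pre-formed over 14 days in stem cell medium on hydrogel; potency is the fitted concentration of half-maximal effect; compound exposure lasted 48 h before the ATP luminescence read.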 The settings on record: Potency: A2780 spheroid viability. Summed up:
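Spheroids grown 14 days in stem cell media on hydrogel-coated nonadherent plates; 2D lines seeded directly. Compounds added after 4 h attachment, 48 h at 37C, 5% CO2; CellTiter-Glo luminescence normalized to DMSO (no inhibition) and no-cell wells (full inhibition).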

Assay [18] in a line: Cell Proliferation Assay Versus the ED40515 IL2 Independent ATL cell lines (AID 1053194; calls by dose curve). Conditions: ED40515 IL2-independent ATL cells. In a few lines:
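CellTiter-Glo luminescence, read after 15 min at RT, gave viability of IL-2-free ED40515 cells (1000/well, RPMI plus 5% FBS) following 48 h drug exposure at 37C. Control wells held DMSO or 9.2 uM bortezomib.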

Records with an inconclusive call do not appear. The source made the active and inactive calls. Unless noted, calls come from the whole dose curve; as a rule, active = well fitted curve in the direction sought with a large enough effect; inconclusive = small, poorly fitted or top-dose-only effect, or another doubt; inactive = no such curve, though single readings can be large; an effect the other way counts as inactive or inconclusive.

For the compound `COc1ccc(-c2ccc3c(N4CCOCC4)nc(N4C[C@@H](C)O[C@@H](C)C4)nc3n2)cc1CO`, the remaining parasite growth % (stronger effect = lower value) in [1] is 20.8%. In addition, in assay [2], the activity, percent of control was 25.3%. Besides, in assay [3], the remaining proliferation (% of control), lower = more inhibition is 18.1%. In [4], the parasite growth, % of DMSO control was 6.12%. For the same compound, the parasite growth remaining, % of DMSO control (lower = more inhibition) in assay [5] is 15.1%. Moreover, in assay [6], the parasite growth, % of control (lower = inhibition) came to 17.2%. The compound further gave a growth, % of control in [7] of 5.91%. The Potency in assay [8] is 1.48 µM (active); in assay [13], 0.526 µM (active); in [14], 0.833 µM (active); in assay [15], 0.662 µM (active); in [16], 0.59 µM (active). For the same compound, the cell viability, % of control (lower = more cytotoxic) in [9] came to 19.2%. Moreover, the viability (% of control) in [10] was 12.6%. In addition, the Potency result in assay [11] and in assay [12] was “inactive” in each case.
`COc1ccc(C2=N[C@H](c3ccc(Cl)cc3)[C@H](c3ccc(Cl)cc3)N2C(=O)N2CCNC(=O)C2)c(OC(C)C)c1` registered a remaining parasite growth % (stronger effect = lower value) in assay [1] of 52.3%. This compound also gave a remaining proliferation (% of control), lower = more inhibition in assay [3] of 23.2%. In assay [4], this compound yielded a parasite growth, % of DMSO control of 17.5%. The same compound displayed a parasite growth remaining, % of DMSO control (lower = more inhibition) in assay [5] of 54.6%. The compound further had a parasite growth, % of control (lower = inhibition) in assay [6] of 11.8%. The growth, % of control in assay [7] was determined as 12.4%. Moreover, the Potency is 20.9 µM (active) in [8]; 18.7 µM (active) in [13]; 16.6 µM (active) in assay [14]; 5.26 µM (active) in assay [15]; 16.6 µM (active) in assay [16]. Further, the cell viability, % of control (lower = more cytotoxic) in assay [9] worked out at 4.67%. The viability (% of control) in assay [10] amounted to 4.23%. Also, the Potency result in assay [11] and in [12] was “inactive” in each case.
`S=C(NCc1ccc2c(c1)OCO2)N1CCN(c2ncnc3c2oc2ccccc23)CC1` returned a remaining parasite growth % (stronger effect = lower value) in assay [1] of 75.4%. Moreover, the activity, percent of control in assay [2] was 87.1%. In assay [3], the remaining proliferation (% of control), lower = more inhibition worked out at 28.7%. In addition, the parasite growth, % of DMSO control in [4] was found to be 20.8% [at 57.5 µM]. The same compound had a parasite growth remaining, % of DMSO control (lower = more inhibition) in [5] of 66.7% [at 57.5 µM]. Further, the parasite growth, % of control (lower = inhibition) in [6] is 63.5% [at 57.5 µM]. In [7], the growth, % of control was 30.4% [at 57.5 µM]. Moreover, the Potency in [8] was 0.0662 µM (active); in [13], 1.91 µM (active); in assay [14], 7.62 µM (active); in assay [15], 4.81 µM (active); in [16], 12.1 µM (active); in assay [17], 16.6 µM (active). Besides, the cell viability, % of control (lower = more cytotoxic) in assay [9] came out at 387% [at 92.2 µM]. Also, the viability (% of control) in [10] was found to be 56.7% [at 92.2 µM]. Besides, the Potency result in assay [11] and in assay [12] was “inactive” each time.
Take `NC(=O)c1ccc(I)c([N+](=O)[O-])c1`: the remaining parasite growth % (stronger effect = lower value) in assay [1] came to 93.8%. This compound had an activity, percent of control in assay [2] of 92.6%. For the same compound, in assay [3], the remaining proliferation (% of control), lower = more inhibition is 77.5%. Besides, the parasite growth, % of DMSO control in assay [4] is 71.2%. In assay [5], the parasite growth remaining, % of DMSO control (lower = more inhibition) was determined as 97.1%. The parasite growth, % of control (lower = inhibition) in assay [6] was determined as 90.7%. In addition, the Potency in assay [18] is 16.6 µM (active); in assay [8] it was 37.2 µM (active). Moreover, the cell viability, % of control (lower = more cytotoxic) in [9] turned out to be 44.8%. For the same compound, in [10], the viability (% of control) is 40.1%. The Potency result in assay [11], in [12], in [13], in [14], in assay [15] and in assay [16] was “inactive” throughout.
`NC(=O)c1ccc(-c2nc(-c3ccc4c(c3)OCO4)c(-c3ccccn3)[nH]2)cc1` came in with a remaining parasite growth % (stronger effect = lower value) in [1] of 82.3%. The same compound returned an activity, percent of control in [2] of 88.1%. The remaining proliferation (% of control), lower = more inhibition in assay [3] was found to be 71.6%. In addition, the parasite growth, % of DMSO control in [4] is 42.9%. In assay [5], this compound came in with a parasite growth remaining, % of DMSO control (lower = more inhibition) of 55.7%. Also, the parasite growth, % of control (lower = inhibition) in [6] worked out at 32.2%. The compound further returned a growth, % of control in [7] of 18.7%. For the same compound, the figures for the Potency in assay [8], in assay [14] and in assay [15] were 37.2 µM (active), 14.8 µM (active) and 16.6 µM (active), respectively. For the same compound, in assay [9], the cell viability, % of control (lower = more cytotoxic) worked out at 624%. In addition, the viability (% of control) in assay [10] is 113%. The Potency result in [11], in assay [12], in assay [13] and in assay [16] was “inactive” each time.
In assay [1], `C[C@H](NC(=O)Cc1cc(F)cc(F)c1)C(=O)N[C@@H]1C(=O)N(C)c2ccccc2-c2ccccc21` yielded a remaining parasite growth % (stronger effect = lower value) of 7.69%. The activity, percent of control in assay [2] is 7.48%. Besides, in assay [3], the remaining proliferation (% of control), lower = more inhibition was 6.09%. In assay [4], the parasite growth, % of DMSO control amounted to 10.3%. In [5], this compound came in with a parasite growth remaining, % of DMSO control (lower = more inhibition) of 12.1%. Also, the parasite growth, % of control (lower = inhibition) in [6] stood at 12.3%. In addition, the Potency in assay [8] is 20.9 µM (active); in assay [13], 8.33 µM (active); in assay [14], 10.5 µM (active); in assay [15], 11.8 µM (active); in [16], 11.8 µM (active). For the same compound, the cell viability, % of control (lower = more cytotoxic) in assay [9] came out at 176%. Besides, in [10], the viability (% of control) was 43.1%. The Potency result in assay [11] and in assay [12] was “inactive” each time.
